Measurements reported in PubChem BioAssay (NCI).
This is part of a sample that, as a whole, favours compounds with a hit. Of some 83,000 tested, about 20% had one in any assay.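 Assay: single dose, 48 h. Readout: percent growth (0 = no net growth; negative = cell death). Active: <10.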 Unmarked numbers belong to inactive results. Active and inactive are the calls of the source.

Legend:
Assay in all cases: NCI-60 one-dose screen, 48 h (100 = growth as untreated, 0 = no growth, -100 = all killed)
Details in all cases: 10 µM unless noted
NCI-H23 lung = system: NCI-H23 lung
NCI-H226 lung = system: NCI-H226 lung
NCI-H322M lung = system: NCI-H322M lung
HOP-62 NSCLC = system: HOP-62 NSCLC
HOP-92 NSCLC = system: HOP-92 NSCLC
NCI-H522 lung = system: NCI-H522 lung
A549/ATCC NSCLC = system: A549/ATCC NSCLC
786-0 renal = system: 786-0 renal
COLO 205 colon = system: COLO 205 colon
DU-145 prostate = system: DU-145 prostate
K-562 leukemia = system: K-562 leukemia
MALME-3M melanoma = system: MALME-3M melanoma
MDA-MB-231 breast = system: MDA-MB-231 breast
RXF 393 renal = system: RXF 393 renal
SF-268 CNS = system: SF-268 CNS
SF-295 CNS = system: SF-295 CNS
SF-539 CNS = system: SF-539 CNS
UACC-257 melanoma = system: UACC-257 melanoma
M14 melanoma = system: M14 melanoma
NCI-H460 lung = system: NCI-H460 lung

SMILES | growth (NCI-H23 lung) | growth (NCI-H226 lung) | growth (NCI-H322M lung) | growth (HOP-62 NSCLC) | growth (HOP-92 NSCLC) | growth (NCI-H522 lung) | growth (A549/ATCC NSCLC) | growth (786-0 renal) | growth (COLO 205 colon) | growth (DU-145 prostate) | growth (K-562 leukemia) | growth (MALME-3M melanoma) | growth (MDA-MB-231 breast) | growth (RXF 393 renal) | growth (SF-268 CNS) | growth (SF-295 CNS) | growth (SF-539 CNS) | growth (UACC-257 melanoma) | growth (M14 melanoma) | growth (NCI-H460 lung)
O=C(Cc1ccc(/C=C/C(=O)c2ncc[nH]2)cc1)Nc1cc(F)c(F)c(F)c1 | 32.2% | 95.2% | 72.8% | 90.6% | 116% | 49.1% | 70.6% | 8.88% (active) | 64.9% | 18.7% | 18.3% | 93.7% | 41.4% | 13.1% | 58.3% | 77.3% | 5.66% (active) | 99.9% | 85.2% | –
O=C1CCCCN1c1ccc(C2=NCCCN2)cc1 | 99.2% | 101% | 92.3% | 101% | 117% | 79.1% | 97% | 95% | 104% | 103% | 80.6% | 77.4% | 88.6% | 90.4% | 92% | 85.1% | 64.7% | 111% | 104% | –
Nc1c(Br)cc2c(c1Br)Cc1cc([N+](=O)[O-])ccc1-2 | 81.3% | 69% | 98.4% | 90.3% | 84.8% | 97% | 86.8% | 109% | 109% | 124% | 69.5% | 67.3% | 90.6% | 115% | 103% | 117% | 99.4% | 93.5% | 111% | –
CN1C(=O)/C(=C/c2ccc(C(=O)Nc3ncc(Cc4cc(Cl)ccc4Cl)s3)cc2)SC1=S | 67.6% | 68.5% | 76.7% | 72.4% | 50.2% | 62.5% | 73.3% | 87.9% | 89.2% | 73.7% | 54.7% | 69.4% | 75.7% | 60.1% | 71% | 65.8% | 79.8% | 91.8% | 46.5% | –
CSc1ccc2c3c(n(C[C@H](O)CO)c(=O)c2c1)-c1ccccc1C3=O | 38.1% | 12.8% | 74.3% | 21.5% | 106% | 43.7% | 14.5% | 27% | 54.2% | 22% | 20.7% | 74.4% | 108% | 79.7% | 44% | 14.3% | 10.3% | 85.5% | 52.2% | –
COc1ccc2[nH]cc(-c3nonc3-c3c[nH]c4ccc(Br)cc34)c2c1 | 54.1% | 74.8% | 50.5% | 33.8% | 54% | – | 35.3% | 61.4% | 32.1% | 43.8% | 7.68% (active) | 70.4% | 5.3% (active) | 76.7% | 47% | 26.1% | 56.3% | 64.2% | 31.8% | 8.13% (active)
O=c1ccc2ccc(OCCN3CCCCC3)cc2o1 | 98.4% | 103% | 97% | – | -17.3% (active) | 86.6% | 98% | 99.5% | 98.5% | 118% | -17.2% (active) | 107% | 95.7% | 114% | 110% | 98.8% | 106% | 89.3% | 96.1% | 108%
COc1cc(-c2cc(-c3ccc(Nc4nc(Nc5ccc(Cl)cc5)nc(Nc5ccc(Cl)cc5)n4)cc3)no2)cc(OC)c1OC | 88.3% | 78% | 80.8% | – | 37.9% | 76.5% | 66.7% | 72.7% | 51.5% | 80.6% | 50.9% | 88.7% | 64.4% | 33.9% | 67.9% | 62.3% | 74.9% | 100% | 68.3% | 76.2%
COc1ccc(/C=C2\CN(C(=O)C(Cl)Cl)C/C(=C\c3ccc(OC)c(OC)c3)C2=O)cc1OC | -51.8% (active) | 42.8% | 30% | – | -7.03% (active) | -14.1% (active) | 4.8% (active) | -94.9% (active) | -2.98% (active) | -16% (active) | 4.57% (active) | -70.9% (active) | 7.12% (active) | -67.1% (active) | 17.8% | -39.6% (active) | -23.8% (active) | 18.4% | -72.6% (active) | -51.9% (active)
Cn1c(C#N)ccc1-c1ccc(F)c(NC(=O)c2ccc(F)cc2)c1 | 80.6% | 105% | 97.9% | – | 70.5% | 76.2% | 83.2% | 84.8% | 90.9% | 94.3% | 23.6% | 91.2% | 73.7% | 85.3% | 81.9% | 68.8% | 73.8% | 107% | 59.8% | 80.2%
CCOC(=O)c1[nH]cc2c1CCc1sc(Nc3ccccn3)nc1-2 | 66.7% | 57.2% | 96% | – | 56.3% | – | 70.2% | 98.7% | 93.7% | 74.4% | 59.5% | 108% | 82.3% | 86.2% | 89.4% | 86.5% | 101% | 73.8% | 86.3% | 85.9%
CCN1C(=O)N(CC)C2C1NN=c1s/c(=C\c3ccc(OC)cc3)c(=O)n12 (centres undefined) | 32.2% | 60.5% | 45.9% | 37.1% | 33% | -9.26% (active) | 10% | 20.8% | -7.08% (active) | 6.18% (active) | 8.38% (active) | 40.2% | 16.3% | 33.9% | 49.4% | 13.2% | -21.4% (active) | 56.3% | 6.11% (active) | –
CN(C)c1ccc(CNCCO)cc1 | 107% | 91.9% | 104% | – | 75.1% | 43.5% | 76% | 86.1% | 85.7% | 105% | 97.9% | 103% | 110% | 113% | 101% | 103% | 97.5% | 85.4% | 96.7% | 105%
O=C1CCCC1[n+]1ccccc1 (centres undefined) | 108% | 105% | 93.6% | – | 97.4% | 62.1% | 72.3% | 82.2% | 86.1% | 105% | 108% | 89.9% | 105% | 121% | 95.2% | 95.1% | 82.6% | 79.2% | 95% | 111%
CN1c2ccccc2S(=O)(=O)n2c(SCC(=O)Nc3nc4ccc(F)cc4s3)nnc21 | 97.4% | 113% | 93.1% | – | 84.7% | 72.2% | 82.8% | 112% | 114% | 125% | 116% | 98.8% | 103% | -23.2% (active) | 105% | 124% | 108% | 86.2% | 100% | 103%
